The supplement of paper PMC12632987

T1: USP38, Q8NB14
T1 chain: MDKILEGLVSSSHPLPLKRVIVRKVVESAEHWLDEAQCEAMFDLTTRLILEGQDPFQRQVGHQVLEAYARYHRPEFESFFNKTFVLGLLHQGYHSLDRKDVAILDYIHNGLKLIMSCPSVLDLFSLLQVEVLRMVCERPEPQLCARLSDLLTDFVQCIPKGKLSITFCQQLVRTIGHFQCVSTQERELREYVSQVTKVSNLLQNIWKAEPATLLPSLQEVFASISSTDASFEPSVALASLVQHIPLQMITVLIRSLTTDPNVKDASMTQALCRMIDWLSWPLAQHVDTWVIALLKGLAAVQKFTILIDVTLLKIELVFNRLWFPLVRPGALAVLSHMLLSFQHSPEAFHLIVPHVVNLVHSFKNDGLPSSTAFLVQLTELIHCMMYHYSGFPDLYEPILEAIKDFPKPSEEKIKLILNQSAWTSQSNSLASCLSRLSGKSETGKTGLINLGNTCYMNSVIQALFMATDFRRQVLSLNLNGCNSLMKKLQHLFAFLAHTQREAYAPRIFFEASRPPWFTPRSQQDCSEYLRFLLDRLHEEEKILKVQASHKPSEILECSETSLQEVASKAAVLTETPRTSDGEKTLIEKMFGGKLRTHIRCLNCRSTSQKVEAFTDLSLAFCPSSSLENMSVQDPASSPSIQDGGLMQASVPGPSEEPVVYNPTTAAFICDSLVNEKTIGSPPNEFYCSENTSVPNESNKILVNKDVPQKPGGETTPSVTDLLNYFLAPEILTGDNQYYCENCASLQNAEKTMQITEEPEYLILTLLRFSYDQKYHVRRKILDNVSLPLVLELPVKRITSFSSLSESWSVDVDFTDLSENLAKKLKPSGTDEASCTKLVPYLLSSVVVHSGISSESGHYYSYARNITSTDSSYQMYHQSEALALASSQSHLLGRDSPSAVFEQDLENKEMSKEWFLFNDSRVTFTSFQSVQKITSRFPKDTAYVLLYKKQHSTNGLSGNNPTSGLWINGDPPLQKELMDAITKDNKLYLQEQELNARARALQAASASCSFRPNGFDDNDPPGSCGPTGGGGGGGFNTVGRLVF

B1: usp_38_diff_out_20_123_450 (protein)
chain: SEELREEAEELLRRAEQLLENSEQILKFVKAGVLSEETIKSHIEMIESQIKYIEEKIERLRKEDPSLEPLLEEVEKIREEVKKTLEEIKKAAEERKKEEA
B2: usp_38_diff_out_21_100_459 (protein)
chain: MEEIKKEIKEELEKAEKALKEAIKLLKEGAKKEEILKKLDEALSHLVRAQYLAAKISFELAHKISEIIDIVQEAKKLLDTDKEKALELLEKALKELKELK
B3: usp_38_diff_out_20_123_457 (protein)
chain: MEKLKAEAEALLKRAEALLENAKQILKFVKAGVLSEEQVEEHIEMIEEHIKYLEEELKKLKAAAPELKELLEKVEKAIKETKKVREEIKKELEKRRKEKE
B4: usp_38_diff_out_20_123_446 (protein)
chain: MEEARERAERLLERARQLLENAKQILKFVKAGVLSKETIESNIKFIESQIEYLERERERLREEHPELEELLEEIDRVLEETREVLKEIKAAAAAREAAEA
B5: usp_38_diff_out_24_27_497 (protein)
chain: EEEKKEKLEKLIKKFEEILKLAKEAVGADLATRIRLSREIDELLEEARKLAEELGIEEVKKIVTEVAVKASIVLSGSEEMEEAIEEIEKLIEEAKKLLEE
B6: usp_38_diff_out_22_74_482 (protein)
chain: SAEAEAVAATKAEIEKLTAETLKKLDELYKEAKKYIEAGDYKNARRKLAEMDDLVTETVIYLNKVALAEGAVHDLALAKANEIRKKATEINEELEKLLKE
B7: usp_38_diff_out_22_74_487 (protein)
chain: SAAEKAQEEAKKKLEELLKEFNEELEKYLKEAKKAIEAGNLKEARRILGEFTSKFAELSSKIAKAAWEAELPLDEIQKIMTDLTKKAAEAVKEMEEAIKA
B8: usp_38_diff_out_22_164_481 (protein)
chain: KEEEIKEKLKKEIEEKIKETKKELDKLFAKAKADPEKKEEYIKEARMLLIKTQKELLELIEKTVKENNLSEETKEELRSFLTVQMLKLLNYLDEKEEELK
B9: usp_38_diff_out_20_123_456 (protein)
chain: MEKAKEEAEKLLRRAKQLVENAEQVLKFVKAGVLSEEKAEEYIKSFEEHIKYIEKEVKKLKKEYPELKELLEEVEKEIKKAKKVLKELKEAVEKRKKEEE
B10: usp_38_diff_out_22_164_478 (protein)
chain: SEEEILKKVKEELEKLAEETKKELDKLFEEAKANPEKKEEYIQEAQMLIIKTQKEMNDYIEETVKKYNLSEETKEELKSHRTVLNLKVLNYLDEKIEELK
B11: usp_38_diff_out_22_74_483 (protein)
chain: SAEEAETEALKKEIDEKVKKTKEELDRLRAEAKAAIAAGRYREARRLLAEMDDLVTDTVIWLNKVALAHGAVHDYALAKANEIREYATKINAELEALLEA
B12: usp_38_diff_out_20_123_449 (protein)
chain: SEELRERAERLLRDAERLLENAKQILKFVEAGVLSEETVEAHIEMIEAHIEYIEREIERLRREDPSLAPLLERVERVLEEVKEVLEKIKEAAEKRKEEEK
B13: usp_38_diff_out_1_162_45 (protein)
chain: KVEEVLEEAERLLEEAEKLIEAAEKALAAGDLETARKYLDEAWDKLGELAKLLREARRLRRELSPERQEEVRKRLRELEERADELIDRLTELETEVFLRE
B14: usp_38_diff_out_1_162_44 (protein)
chain: AVEETLAQLEEALERAERLIEEAERALEEGDLERARELLDEAADTLGRAAQLLREARRLSRELSPEERARVRERLRELNERLDELIDRLTELEREVFLRE
B15: usp_38_diff_out_20_123_454 (protein)
chain: SEELRKEAEELLRRAEQLLENAEQILKFVKAGVLSLEKVEEHIKFIEEHIKYLEEKLKELKKKDKSLKELLEKIEELIKKTKEVLKEIKEAVEKRKKEAA
B16: usp_38_diff_out_20_123_455 (protein)
chain: SEELRERAERLLKRSKQLVENAKQILKFVKAGVLSEETVEEHIKFLEDLIKYFEEELERLKKEDPSLKELLEEVEAAIKEAKEVLKEIKEAAEKRKKEEE
B17: usp_38_diff_out_22_74_486 (protein)
chain: SAEAEEVAKIKAEIDKLVAELNAYLEKAKEEAEKAIAAGRLREARRIRAEMDDKVTDAIITLNKIALANGAIHDYALAKAQEIRDKSTKVFEEIDARLAA
B18: usp_38_diff_out_1_162_46 (protein)
chain: EVEKLLEEAEKLLEEAKELIEKAKEAFKEGKLEEAEKYLDEAADKLGQLAKLLREARRLRRELSPERQEEVRKRLRELEERANELIDEYTELETEVFLAK
B19: usp_38_diff_out_1_162_48 (protein)
chain: EVEELLKKAKEKLKEAKELIKKAKEALKAGDLETAKKYLDKAWDLLGELAKLLREARRKMRELSPEERKKVRKELKKLEEEADKLIDELTKLETEVFLKE
B20: usp_38_diff_out_22_74_485 (protein)
chain: SAEEEANAALRAEIDAKVADWNKYREEAERRIEEAIAAGRYREARRLLAELDDKTTDLIIWLNKQALANGAIHDYALAKAEEIRKKTTEVVERAEARLAA
B21: usp_38_diff_out_20_123_458 (protein)
chain: SSEALERAERLLRQAEQLLENAEQILKFVKAGALSEETVEEHIKFIETHIKYLEEELERLEEEHPELEELLERIREILERTRKVLEEIKKALEKRRKEKE
B22: usp_38_diff_out_1_9_444 (protein)
chain: DVRREIAEALLEALERGLEELERLRARAEAALAAGDLARAEALLRRLVRNARGLEAAAEDLIEMAKEIGDEELARRAEEILERARRLREEAEARLAELAA
B23: usp_38_diff_out_22_164_479 (protein)
chain: SEEEILEKLKEEIEKLAEETKKKLEELAKKAKENPEKKEEYLKQMRMLVIQTQQKMGDLIDEAAKKYNLSEETVEELRSHRTVQSLKVLNYLDELEKELE
B24: usp_38_diff_out_22_74_484 (protein)
chain: SAEEEETEKLRKEIEERKAETLARLEELRAAARAALAAGDERAARRLLAELDDLVTDTVIWLNKVALAHGAIHDYALETALEIRERATAIVAELEAALAA
B25: usp_38_diff_out_22_164_477 (protein)
chain: MEEKIKKEVKEKIEKIAEETKKKIDELFAEAKANPEKKEEYIKKARMLLIESNKEIKEYIEKTVKENNLSEETKEELNSHATVQNLKVLNYLDEKIEELK
B26: usp_38_diff_out_20_123_447 (protein)
chain: SEELRARAERLLRQAEQLLENAEQILKFVKAGVLSKETQKAHIEFIESQIETIRREIERLRAEDPSLAELLARIEEVLRKVEETLEEIKKAVEKREKEEA
B27: usp_38_diff_out_20_123_451 (protein)
chain: SEELRKEAEELLKRAKQLLENAKQILKFVKAGVLSEETIEAHIKMIESQIKYIEEKIKELREKDPSLKPLLEEVEKVVKEVKETLKEIKEAAEKRRKEKA
B28: usp_38_diff_out_20_123_448 (protein)
chain: SEALRARAEELLRRAEQLLENAKQILKFVKAGVLSEETVESHIKMIESQIEYIRREIERLRAEDPSLAPLLEEVERVVREVEEVLEEIKKAVEERKKEKA
B29: usp_38_diff_out_20_123_452 (protein)
chain: AAALRAEAEALLARAQQLLENAEQVLKFVKAGVLSEETVEEHIEMFEAHIEYLEAERARLAAEAPELAPLLAQIDEAIAKAKEVLEKIKEELEKRREEEE
B30: usp_38_diff_out_24_27_495 (protein)
chain: EEEKKKLLEKLIEKFEKILELAKKAVGADLATRIKLSSEIDELLEEARKLAKELGIPEVEKLVTQVAIQASIVLSGSEEMEEAIKEIEKIIEELKKLLKE
B31: usp_38_diff_out_1_9_443 (protein)
chain: SVDDVIIEALEKALEDGLKELKELEKKAEKALKAGDKAQAEALLKRLIRNAEGLIAAAKDAIKLAKKAGLEERAKRLEEMLKEAEKLLEEAKKKLKELKA
B32: usp_38_diff_out_23_30_488 (protein)
chain: SPLEEAKKRLREAAEKARKEATEIKKKAEELKKKAENEYLKALANQVIDAANDFIEDLDIWLSRIDEYDEARLLRLTEYVEASLAHLKQLYEDLLKEFKK

Target: T1, USP38, Q8NB14
Experiment: median log2 fold change of GCK-ALFA target abundance (FLAG IP / Myc IP barcode read proportion) (log2 ratio); each designed protein is fused to an ALFA-tag nanobody in HEK293 cells to bring the named protein to FLAG-tagged glucokinase (GCK); Myc marks an untargeted standard; higher = target protein stabilised (more abundant)
Settings: target protein: 3xFLAG-MCP-GCK-ALFA reporter; HEK293 landing pad (RPLP)
In short: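 The readout is target abundance, the per-binder median log2 ratio of FLAG to Myc barcode read proportions. It came from HEK293 landing-pad cells carrying a recombined ALFA-nanobody-fused binder library, induced with 2 μg mL^−1 doxycycline and transfected with a plasmid for a FLAG-tagged target and a Myc-tagged standard. After 48 h, lysates were immunoprecipitated with anti-FLAG and anti-Myc, and circular RNA barcodes were reverse transcribed, amplified and sequenced. Each barcode needed a proportion of at least 10^−7 in both replicates and each binder at least 3 barcodes per replicate, a pseudocount of 10^−6 was added, and the replicates were pooled.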

Row | Binder | median log2 fold change
1 | B1 | 0.529
2 | B2 | -0.0676
3 | B3 | 0.24
4 | B4 | 0.247
5 | B5 | 0.276
6 | B6 | 0.312
7 | B7 | -0.392
8 | B8 | -0.692
9 | B9 | 0.134
10 | B10 | 0.187
11 | B11 | 0.0676
12 | B12 | 0.117
13 | B13 | -0.331
14 | B14 | 0.133
15 | B15 | 0.308
16 | B16 | 0.12

Row | Binder | median log2 fold change
17 | B17 | -0.198
18 | B18 | -1.08
19 | B19 | -0.368
20 | B20 | -0.0773
21 | B21 | 0.0141
22 | B22 | -0.00975
23 | B23 | 0.177
24 | B24 | 0.0294
25 | B25 | 0.309
26 | B26 | 0.258
27 | B27 | 0.227
28 | B28 | 0.273
29 | B29 | 0.438
30 | B30 | 0.368
31 | B31 | 0.0775
32 | B32 | 0.13
